Activity calls are given as the source filed them. The calls were made as follows: active = hit-call score of the fitted dose curve at least 0.9, where 1 is the maximum; inactive = score below 0.9.

The assay is described as follows: CEETOX_H295R_MTT_cell_viability: Viability Assessment in the CeeTox HT-H295R MTT Assay (AID 2283718).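 As to AC50: curve fitted both ways so AC50 may mark viability loss or gain.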 As for the experimental part: CEETOX_H295R is a cell-based, multiplexed-readout assay that uses H295R, a human adrenal gland cell line, with measurements taken at 48 hours after chemical dosing in a 96-well plate.CEETOX_H295R_MTT_cell_viability is one of 23 assay component(s) measured or calculated from the CEETOX_H295R assay. It is designed to make measurements of cell number, a form of viability reporter, as detected with […] signals by MTT cytotoxicity assay technology.The assay component endpoint CEETOX_H295R_MTT_cell_viability was analyzed with bidirectional fitting relation to DMSO as the negative control and baseline of activity. Using a type of viability reporter in the MTT cytotoxicity assay, gain or loss-of-signal activity can be used to monitor cellular processes to understand changes in proliferation. To generalize the intended target to other relatable targets, this assay endpoint is annotated to cell cycle, where the subfamily is proliferation.
Cell culture and media preparation procedures were conducted in accordance with OECD Test No. 456 guidelines, with minor modifications. H295R cells (ATCC CRL-2128) were expanded for 5 passages and frozen in batches in liquid nitrogen. Prior to the steroidogenesis assay, H295R cells were thawed and passed at least 4 times. The maximum passage was 10. Cells were maintained in a 1:1 mixture of DMEM/F12 supplemented with 5ml/L ITS+ Premix (BD Bioscience) and 12.5 ml/L Nu-Serum (BD Bioscience). After seeding cells into 96-well plates at 50-60% confluency, cells were allowed to adhere overnight. Prior to chemical testing, culture medium was replaced with 175 uL medium containing 10 uM forskolin to stimulate steroidogenesis for 48 hours. Following prestimulation, forskolin medium was replaced with medium containing test chemical solubilized in DMSO (ensuring a final concentration of 0.1% DMSO). Test chemicals were incubated for 48 hours, then the medium was removed and split into 2 vials containing approximately 75uL each, and stored at -80 C prior to hormone analysis. For steroid quantification, media samples were shipped to OpAns, LLC (Durham, NC) on dry ice, and samples were thawed to room temperature prior to liquid-liquid extraction. Steroid hormones were extracted from media samples using methyl tertbutyl ether (MTBE). An extra derivatization with dansyl chloride was included for estrogen (estrone and estradiol) detection only. Steroid hormones were separated by HPLC, eluted using a reverse phase C18 gradient with electrospray positive ionization, followed by quantification by tandem mass spectrometry (MS/MS). Data were acquired on a MassHunter Workstation Acquisition version B03.01 (Agilent Technologies, Inc.) and processed using MassHunter Quantitative Analysis for QQQ. Accuracy was determined for each hormone analyte from 3 standards to determine upper and lower limits of quantification (ULOQ and LLOQ, respectively) using a 7-point standard curve. Precision and accuracy of the extraction and quantification methods were calculated as the percent relative standard deviation (%RSD) of the spiked standards and percent spiked standard recovered, respectively. The goal was to achieve 100% accuracy (i.e., recover all spiked-in standard at quantification with minimal loss during run time) and good precision (i.e., have %RSD <15% to ensure reproducibility). Test medium was removed following chemical exposure, and cell viability was evaluated in the same wells by MTT. MTT procedures were as follows: after removal of test medium, 500 uL of 0.5 mg/ml of 3-[4,5-dimethylthiazol-2-y]2,5-diphenyltetrazoliumbromide solution was added to the cells. Following a 4-hour incubation at 37 C and 5% CO2 to allow formazan-crystal formation, the MTT solution was removed and blue formazan salt crystals were solubilized using 500uL anhydrous isopropanol with shaking for 20 minutes. Absorbance was read at 570 and 650nm using a Packard Fusion microplate reader. […]
In the case of `CCCCCC(C)OC(=O)COc1ccc(Cl)c2cccnc12` (stereo not given), the call was inactive.
As a reminder, the AC50 is the concentration at which the activity in the assay is half-maximal. Take `C[C@]12CC[C@@H]3c4ccc(O)cc4CC[C@H]3[C@@H]1C[C@@H](O)[C@@H]2O`: the AC50 was 91.7 µM (active).
Take `CCCCCc1ccc(O)cc1`: the result was inactive.
As for `COc1cccc(O)c1`, the call was inactive.
On the same count and under the same terms, as for `COc1cc([N+](=O)[O-])ccc1N`, the entry is “inactive”; as for `CC(C)(C)c1ccc(O)c(O)c1`, “inactive”.
Still for that read-out and setting: as for `CC(C)(c1ccc(Oc2ccc(N)cc2)cc1)c1ccc(Oc2ccc(N)cc2)cc1`, the entry is “inactive”; as for `c1cc[nH]c1`, “inactive”.
Still for that read-out and setting: as for `Cc1cccc2c1ccc1ccccc12`, the entry is “inactive”.
For `O=C(NCc1ncc(C(F)(F)F)cc1Cl)c1c(Cl)cccc1Cl`, the compound was called inactive.
On to `Clc1ccc(Nc2nnc(Cc3ccncc3)c3ccccc23)cc1`, for which the compound was classed as inactive.
The same measure, in the same setting: in the case of `O=C(CCCN1CCC(O)(c2ccc(Cl)cc2)CC1)c1ccc(F)cc1` it was “inactive”; in that of `CC(C)CCOCCC(C)C`, “inactive”.
Turning to `C/C=C/C(=O)C1=C(C)CCCC1(C)C`, the result was inactive.
On the same count and under the same terms, in the case of `Oc1cc2ccccc2cc1O` it was “inactive”.

(Values after PubChem BioAssay (EPA / NIEHS).)
